What all share (assay): NCI-60 one-dose screen, 48 h (100 = growth as untreated, 0 = no growth, -100 = all killed)
Settings in all cases: 10 µM unless noted

For experiment [1], the system named is DU-145 prostate.
In experiment [2] the test system is K-562 leukemia.
Experiment [3] has as its system MALME-3M melanoma.
Experiment [4] deals with MDA-MB-231 breast.
For experiment [5], the system named is RXF 393 renal.
Experiment [6] relates to SF-268 CNS.
The test system of experiment [7] is SF-295 CNS.
Experiment [8] has as its system SF-539 CNS.
Experiment [9] deals with M14 melanoma.
In experiment [10] the test system is UACC-257 melanoma.

The structures appear in SMILES notation. About 83,000 compounds went through this panel and 20% of them were active in at least one assay; those are over-represented in the sample as a whole.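 Note: values are percent growth. 100 is the growth of untreated cells, values between 100 and 0 indicate rising inhibition; between -100 and 0 indicates cell death.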 Values without a mark were called inactive. Calls of active or inactive are those of the source. How the source made its calls: active means growth percent below 10; inactive means the rest.

As for `O=C1c2c(c3c4ccccc4n(CCCCCCBr)c3c3[nH]c4ccccc4c23)C(=O)N1O`, the growth in experiment [1] was 22.6%; in experiment [2], 8.97% (active); in experiment [3], -20% (active); in [4] it was -13.8% (active); in experiment [5], 29.1%; in [6], 24.7%. In addition, the growth in [7] is 4.87% (active); in experiment [8] it was -6% (active); in experiment [9], 15.5%.

Turning to `COC(=O)c1cccc2c1N(C)c1c(cccc1C(=O)OC)CC2`, the growth is 107% in experiment [1]; 121% in experiment [2]; 115% in [3]; 111% in [4]; 124% in experiment [5]; 98.8% in experiment [6]. The growth in [7] was 104%; in [8] it was 106%; in experiment [10], 121%; in experiment [9] it was 104%.

Turning to `C=C[C@@H]1C[C@H](O)Cc2c(C)cc(C)cc2N1`, the growth was 102% in [1]; 92% in [2]; 103% in experiment [3]; 101% in [4]; 108% in experiment [5]; 97.5% in [6]. The growth was 91.9% in [7], 92.3% in [8], 97.6% in experiment [10] and 98.9% in experiment [9].

As to `CCN(CC)c1ccc2[nH]c3c(C(N)=O)cc(=O)c(=O)c=3oc2c1`, the growth in experiment [1] is -1.89% (active); in [2] it was 9.48% (active); in experiment [3], -59.9% (active); in experiment [4], 18%; in experiment [5], -24.5% (active); in experiment [6], 10.5%. For the same compound, the growth is -9.14% (active) in [7], -28.3% (active) in experiment [8], -29.2% (active) in experiment [10] and -7.36% (active) in experiment [9].

Consider `CN(C[C@H]1Cc2c(cccc2N2CCN(Cc3ccccn3)CC2)CN1)[C@H]1CCCc2cccnc21`, for which the growth in experiment [1] was 66.6%; in experiment [2], 9.95% (active); in experiment [3], 88.3%; in experiment [4], 70.2%; in experiment [5], 77.9%; in experiment [6], 63.8%. Further, the growth in experiment [7] is 43.4%; in experiment [8], 83%; in experiment [10], 93.1%; in [9] it was 62.3%.

Regarding `COc1ccc(C2=CC(c3cc(OC)c(OC)c(OC)c3)NC(=O)N2)cc1OC` (stereo not given), the growth in experiment [1] is -17.1% (active); in experiment [2], 10.6%; in [3], 11.2%; in experiment [4] it was 21.8%; in [5], 0.616% (active); in experiment [6], 32.2%. The growth in experiment [7] is 6.53% (active); in experiment [10], 57.2%; in experiment [9] it was 17.2%.

As to `COC(=O)[C@]12CC[C@@H](C)[C@H](C)[C@@H]1C1=CC[C@@H]3[C@@]4(C)C(C=O)=C[C@@](C)(COC(=O)c5ccco5)[C@@H]4[C@H](O)C[C@@]3(C)[C@]1(C)CC2`, the growth is -74.3% (active) in experiment [1]; 2.92% (active) in experiment [2]; -63.6% (active) in [3]; -47.4% (active) in experiment [4]; -63% (active) in experiment [5]; 2.92% (active) in experiment [6]. Moreover, the values for the growth in experiment [7], in [8] and in [9] were -76.2% (active), -62.6% (active) and -23.3% (active), respectively.

In the case of `CN(C[C@H]1Cc2c(cccc2N2CCN(c3ncccn3)CC2)CN1)[C@H]1CCCc2cccnc21`, the growth in [1] is 55%; in [2], 8.04% (active); in experiment [3] it was 82.7%; in [4], 52.9%; in experiment [5] it was 57.6%; in experiment [6], 60%. Besides, the growth was 44.4% in [7], 55.5% in experiment [8], 55.1% in experiment [10] and 53.7% in [9].

With `O=[N+]([O-])c1cc(S(=O)(=O)Oc2ccccc2)ccc1Cl`, the growth was -81% (active) in experiment [1]; 1.22% (active) in experiment [2]; -68.8% (active) in experiment [3]; 40.7% in [4]; 35% in experiment [5]; 24.2% in experiment [6]. Also, the growth in experiment [7] is 28.7%; in experiment [10], 45.4%; in experiment [9] it was -21.5% (active).

Consider `COc1ccc(-c2nc(-c3nc4cc(C)c(C)cc4[nH]3)cc3c2[nH]c2ccccc23)cc1`, for which the growth was 84.7% in [1]; 11.4% in experiment [2]; 73.1% in experiment [3]; -49.5% (active) in experiment [4]; -63.8% (active) in [5]; 80.5% in experiment [6]. The growth in experiment [7] is 25.4%; in experiment [8] it was 5.88% (active); in [10] it was 89.1%; in experiment [9], 70.2%.

Consider `O=C(O)C1CCCCN1c1nc(Cl)nc(Cl)n1` (stereo not given), for which the growth is 107% in experiment [1]; 103% in [2]; 108% in experiment [3]; 110% in experiment [4]; 113% in [5]; 99.2% in [6]. Besides, the growth in experiment [7] was 101%; in experiment [8], 92.6%; in experiment [10] it was 100%; in experiment [9] it was 108%.

On to `CCCCCCCCCCCCNC(=O)[C@H]1CSC(c2cc(Br)cs2)N1` (stereo not given in full), for which the growth in experiment [1] was -48.2% (active); in [2], -47.2% (active); in [3], 13.1%; in experiment [4], -77.9% (active); in experiment [5], -60% (active); in [6] it was -72.4% (active). Besides, the growth was 36% in experiment [7], -66.3% (active) in experiment [8], -22.3% (active) in experiment [10] and -83.5% (active) in [9].

Take `C=CCn1c2ccccc2c2c3c(c4c5ccccc5n(CC=C)c4c21)C(=O)N(O)C3=O`: the growth was 24.9% in [1]; 27.3% in experiment [2]; 96.1% in [3]; 39.4% in experiment [4]; 42.2% in [5]; 33.7% in experiment [6]. Further, the growth was 16.2% in [7], 2.86% (active) in experiment [8] and 17.2% in experiment [9].

For `C=C1CCC2C(C)(CO)C(O)CCC2(C)C1CC(NCc1ccccc1)C1=CCOC1=O` (stereo not given), the growth in experiment [1] was 104%; in experiment [2], 101%; in [3], 100%; in [4], 99.6%; in experiment [5], 103%; in experiment [6] it was 86.5%. Also, the growth in experiment [7] was 111%; in experiment [8], 101%; in experiment [10], 102%; in [9], 97.3%.

The values above are taken from PubChem BioAssay (NCI).
